Screening results from PubChem BioAssay.
This is a sample that favours compounds with a hit; in the whole collection about 2.9% have one here.
HEK293 tox: qHTS of GLP-1 Receptor Inverse Agonists: Cytotox Screen; HEK293 cAMP-luciferase reporter cells, luminescence, 24 h; hit rate 0.13% among 410,000; Potency, µM (highest dose often 38.3 µM), inactives show at the top dose activity change, negative = inhibition, hits mostly inhibitors;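 further: loss of luciferase light is scored as toxicity; potency means the concentration at half of the fitted maximal effect; on the % scale 0 is the no-effect control and ±100 the full control effect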
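Quantitative HTS format, 1536 wells, 200 cells/uL seeded. Compounds: 23 nL, 24 h, 37 °C. Detection: luciferase reagent, luminescence at 12 min RT; decreased signal taken as cytotoxic.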
ClpP mod: qHTS Assay for Activators of ClpP. ATP-dependent Clp protease proteolytic subunit (Bacillus subtilis (strain 168)), P80244. purified B. subtilis ClpP, FRET peptide cleavage, 20 min. Potency, µM (doses to about 57.5 µM), inactives show at the highest dose activity change, negative = active. hit rate 1.9% among 340,000. AID 651965, 2013; active means well fitted falling curve with a large enough effect; inconclusive means small, poorly fitted or top-dose-only effect; inactive means no such curve, though single readings can be large or run the other way; further: potency means the concentration at half of the fitted maximal effect; the source files actives as falling curves though it sought activators and does not explain the sign; nearly all actives have a fitted effect of over 65% in size
Target sequence (P80244 whole entry, looked up): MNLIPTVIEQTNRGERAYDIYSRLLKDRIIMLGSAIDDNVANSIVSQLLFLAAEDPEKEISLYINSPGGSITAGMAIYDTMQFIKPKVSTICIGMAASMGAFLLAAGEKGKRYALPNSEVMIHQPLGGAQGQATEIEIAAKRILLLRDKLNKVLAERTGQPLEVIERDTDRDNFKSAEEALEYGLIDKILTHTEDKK
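Buffer: 100 mM Tris/HCl pH8, 100 mM KCl, 0.05% low protease BSA, 2.5% glycerol, 0.01% Tween-20. ClpP 10 microg/mL final; 20 min RT; delta FRET normalized to ADEP and DMSO controls.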
GLP-1R inv ag: qHTS of GLP-1 Receptor Inverse Agonists (Inhibition Mode); Potency, µM (doses to about 38.3 µM), for the others: top-dose activity change, negative = inhibition, actives largely listed as inhibitors; HEK293 GLP-1R CRE-luciferase, luminescence, 24 h; GLP-1R form is constitutively active; hit rate 1.6% among 410,000; further: potency means the concentration at half of the fitted maximal effect; on the % scale 0 is the no-effect control and ±100 the full control effect; nearly all actives have a fitted effect of over 55% in size
Target sequence (P43220 whole entry, looked up): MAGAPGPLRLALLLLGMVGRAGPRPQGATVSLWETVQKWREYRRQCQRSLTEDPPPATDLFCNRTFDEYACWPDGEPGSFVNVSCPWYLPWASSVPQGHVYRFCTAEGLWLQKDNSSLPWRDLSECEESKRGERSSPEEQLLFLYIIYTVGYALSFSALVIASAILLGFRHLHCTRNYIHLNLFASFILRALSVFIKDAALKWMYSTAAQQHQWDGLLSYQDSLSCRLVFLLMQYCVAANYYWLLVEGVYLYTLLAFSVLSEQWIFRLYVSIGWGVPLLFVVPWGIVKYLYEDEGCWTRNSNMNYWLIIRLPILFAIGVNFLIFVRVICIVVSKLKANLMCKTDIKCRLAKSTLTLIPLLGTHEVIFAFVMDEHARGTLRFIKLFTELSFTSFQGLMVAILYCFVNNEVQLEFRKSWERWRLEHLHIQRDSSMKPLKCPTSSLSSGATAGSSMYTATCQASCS
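Seeding at 200 cells/uL, 12 h culture, 24 hr compound treatment, then luciferase reagent and a luminescence read; cells are HEK293 stably expressing a constitutively active GLP-1R plus cAMP-responsive luciferase.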
LDHA inh: qHTS assay for inhibitors of human lactate dehydrogenase. purified LDHA, NADH/diaphorase-resazurin fluorescence; hits give low values. activity change, % (values are at about 110 or 230 µM). hit rate 0.15% among 480,000. AID 1347041, 2019; in the data active means activity change below about -30%; inconclusive means mostly about -25% to -30%;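 further: plate controls were DMSO wells for no effect and wells without enzyme for full effect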
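LDH5 2 nM; NADH 0.06 mM, pyruvate 0.2 mM; 200 mM Tris pH 7.4, EDTA, Tween-20; 5 min RT. Detection: diaphorase 0.133 mg/mL + resazurin 37 µM, fluorescence ex540/em590 at 0 and 20 min; normalized to enzyme-free and DMSO wells.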
p53 reactivator: qHTS assay for re-activators of p53 using a Luc reporter. H1299 p53-A138V BP100-luciferase reporter, luminescence, 24 h. Potency, µM (series often up to 92.2 µM), inactives show at the top dose activity change, positive = activation, hits mostly activators. hit rate 0.063% among 320,000; further: potency means the concentration at half of the fitted maximal effect; % of control where 0% means no effect; nearly all actives have a fitted effect of over 45% in size
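H1299 (p53-null), stable ts p53-A138V + BP100-Luc; 1000 cells/well, Opti-MEM/10% FBS; cpd 4 pt, 1:5; 24 h, 37 deg C, 5% CO2; detection reagent 10 min RT; luminescence.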
GLP1R ag: qHTS of GLP-1 Receptor Agonists; Glucagon-like peptide 1 receptor (Homo sapiens), P43220; HEK293 GLP-1R CRE-luciferase, luminescence, 4-6 h; cells express a hypersensitive GLP-1R form; Potency, µM (series often up to 45.6 µM), for the others: at the highest dose activation, actives largely listed as activators; hit rate 0.007% among 380,000; AID 624172, 2012; further: potency means the concentration at half of the fitted maximal effect; % of control where 0% means no effect
Active calls of the source: *; ? = inconclusive; nt = no result shown; ! = not confirmed by another sample; [ ] = remark or other dose. Unless noted, the call rests on the fitted dose curve; in most records, active means well fitted curve in the direction sought with a large enough effect; inconclusive means small, poorly fitted or top-dose-only effect, or another doubt; inactive means no such curve, though single readings can be large; an effect the other way counts as inactive or inconclusive.

SMILES	HEK293 tox	ClpP mod	GLP-1R inv ag	LDHA inh	p53 reactivator	GLP1R ag
CN(Cc1ccccc1)C(=O)CNC(=O)NCc1ccccc1	nt	nt	nt	-21	nt	nt
CCCc1cc(=O)[nH]c(SCC(=O)Nc2cccc3ccccc23)n1	5%	nt	2%	3	-1%	7%
O=C(O)Cc1coc2cc3c(cc12)CCC3	1%[7.66 µM]	25µM*	-24%[7.66 µM]	-7	-2%	-2%
COc1ccc(CNC(=O)CCc2c(C)nc3cc(-c4ccc(OC)cc4OC)nn3c2C)cc1	-6%	-12%	-7%	-6	nt	-1%
Fc1ccc(N2CCN(Cc3ccccn3)CC2)cc1	-9%	-5%	?	-31*	0%	1%
COc1ccc(C(=O)N/C(=C\c2cn(C)c3ccccc23)C(=O)OCCN(C)C)cc1	2%	-1%	?	0	-4%	-1%
CCOc1ccc(S(=O)(=O)n2cc(-c3ccc(F)cc3)c(N)n2)cc1	3%	-1%	?	-6	-3%	1%
Cc1ccc2c(c1)c1c(n2C)-c2[nH]ncc2CC1	7%	13µM*	52%	2	22%	9%
CCCCn1c(=O)n(C)c(=O)c2c3c(sc21)COC(C)(C)C3	-7%	28µM*	9%	1	-3%	5%
CCOC(=O)CSc1nc2sc3c(c2c(=O)n1C1CCCCC1)CCN(C)C3	-5%	28µM*	?	3	-7%	21%
COc1ccc(-c2nc(CSCC(=O)N3CCN(c4cccc(C)c4C)CC3)c(C)o2)cc1OC	-14%	-23%	10µM*	-1	nt	nt
CCc1ccc(S(=O)(=O)c2nnn3c2nc(NCc2cccs2)c2sccc23)cc1	20%	28µM*	60%	-2	nt	nt
O=C(O)c1ccc(N(c2ccccc2)c2ccccc2)cc1	-5%	16µM*	-7%	-6	-10%	-6%
COc1ccccc1NC(=O)CC1C(=O)NCCN1C(=O)Nc1ccc(Cl)c(Cl)c1 (configuration not stated)	-19%	0%	?	3	-23%	-4%
CCCOc1ccc(NC(=O)c2nn(CCC)c(=O)c3ccccc23)cc1OCCC	nt	nt	nt	17	nt	nt
COc1cc(/C=C/C(=O)c2c(O)ccc3c(C)cc(=O)oc23)ccc1O	?	28µM*!	?	-3	nt	-13%
Cc1cccc(Cn2c(-c3cccc(Br)c3)nc3ccccc32)c1	8%	32µM*	10µM*	3	nt	nt
COc1cccc(N2CCN(c3ncnc4c3[nH]c3ccccc34)CC2C)c1 (configuration not stated)	nt	nt	nt	nt	-28%	nt
COc1ccc(/C(C)=N/NC(=S)NCCc2ccccc2)c(O)c1	?	nt	2µM*	2	3%	8%
COc1ccc(OC)c(NC(=O)Cn2c(=O)n(Cc3ccco3)c(=O)c3cc(OC)c(OC)cc32)c1	6%	-9%	0%	-24	nt	-1%
O=[N+]([O-])c1ccc(C(O)CN2CCN(c3ccccc3)CC2)cc1 (configuration not stated)	-5%	nt	?	-4	0%	10%
O=c1cc(CSc2n[nH]c(-c3ccccc3)n2)nc2sc3c(n12)CCCC3	nt	nt	nt	-4	nt	nt
CN(c1ccc(C(=O)NCCSCc2ccc(Cl)cc2)cc1)S(=O)(=O)c1ccccc1	-13%	28µM*	?	-3	0%	-3%
Cc1ccc2c(c1)C1CN(C)CCC1N2S(=O)(=O)c1ccc(C(C)C)cc1 (configuration not stated)	1%	1%	?	-1	-8%	1%
Cc1cccc(CC(=O)Nc2cccc(-c3nc4cccnc4s3)c2)c1	-1%	20µM*	9%	2	nt	nt
SMILES	HEK293 tox	ClpP mod	GLP-1R inv ag	LDHA inh	p53 reactivator	GLP1R ag
CCCCS(=O)c1c(O)c2ccccc2[nH]c1=O (configuration not stated)	3%	-3%	1%	-1	16%	4%
O=S(=O)(c1ccc2c(c1)C(=NO)c1cc(S(=O)(=O)N3CCCCC3)ccc1-2)N1CCCCC1	?	28µM*	?	-6	-11%	-5%
O=C(Cn1cc(SCc2cccc(Cl)c2)c2ccccc21)N1CCOCC1	2%	1%	?	3	28µM*	0%
COc1ccc(S(=O)(=O)N(CC(=O)N2CCOCC2)c2cc(Cl)ccc2OC)cc1OC	8%	-1%	0%	-10	-5%	-1%
Cc1sc2ncnc(N(C)CCc3ccccn3)c2c1C	1%	nt	-4%	-32*	3%	10%
O=C(CSc1cc(Cl)ccc1Cl)NC1CCCc2ccccc21 (configuration not stated)	16%	-4%	?	-14	-8%	6%
Cc1cccc(N(C(=O)c2csnn2)C(C(=O)NCc2ccccc2)c2ccc(C)o2)c1 (configuration not stated)	-9%	nt	?	0	0%	12%
C=CCNc1nc(C(=O)OCc2c(F)c(F)c(F)c(F)c2F)cs1	nt	nt	nt	3	nt	nt
COC(=O)N/N=C/c1cn(CC(C)COc2ccccc2)c2ccccc12 (configuration not stated)	-27%	-2%	10µM*	6	-11%	-7%
COc1c(C)cc(Br)cc1C(=O)Nc1ccccc1N1CCN(C(=O)c2ccccc2)CC1	-9%	18µM*	14%	-8	0%	0%
Oc1ccc2ccccc2c1CNc1cnc2ccccc2c1	-2%	-2%	-21%	11	?	-1%
O=C1C=CCC(/C=C/c2ccccc2)O1 (configuration not stated)	-15%	0%	2.5µM*	-2	-20%	5%
CC(=O)N/N=C(\C)c1cccc(C(F)(F)F)c1	-5%	nt	5%	1	1%	4%
Cc1ccc(NS(=O)(=O)c2ccc3c(c2)NC(=O)CO3)cc1Cl	-10%	1%	10µM*	0	-1%	-1%
Cc1occc1C(=O)NN=C1C2CC3CC(C2)CC1C3	15%	-3%	0%	0	13µM*	6%
CC(=O)Nc1ccc(NC(=O)C2C3CCC(C3)C2C(=O)O)cc1 (configuration not stated)	-2%	-2%	1%	0	-1%	-7%
CN(C)CCC(=O)N1C/C(=C/c2ccccc2)C(=O)/C(=C\c2ccccc2)C1	?	35µM*	?	-2	nt	-31%
